Bioassay records deposited in PubChem BioAssay by National Center for Advancing Translational Sciences (NCATS).
p53null 39C kill: qHTS Screen for Compounds that Selectively Target Cancer Cells with p53 Mutations: Cytotoxicity of p53 Null Cells at the Nonpermissive Temperature; H1299 p53-null (neo) cells, 39C, ATPlite viability, 24 h; AID 904, 2007; Potency, µM (highest dose often 46.1 µM), without a hit: top-dose activity, negative = cell killing, actives largely listed as cytotoxic; 0.97% of 55,000 active;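 further: 0% = DMSO only and -100% = full killing by 100 µM tamoxifen; nearly all actives have a fitted effect of over 50% in size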
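Concentration-response (up to 46 uM) was run for 24 h at the nonpermissive 39C on H1299-p53A138V or H1299-neo cells. ATP content was measured with ATPlite luminescence. AC50 values were Hill-modeled after normalizing between DMSO and 100 uM tamoxifen killing.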
pS6 MEF inh: Acumen qHTS Assay for Inhibitors of the mTORC1 Signaling Pathway in MEF (Tsc2-/-, p53-/-) Cells: Sytravon; Tsc2-/- p53-/- MEF, phospho-rpS6 immunofluorescence/PI, 24 h; Potency, µM (titrated, usually from 38.3 µM), for the others: top-dose activity change, negative = inhibition, hits mostly inhibitors; 0.78% of 44,000 active;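 further: plate controls were DMSO for no effect and rapamycin for full effect; nearly all actives have a fitted effect of over 50% in size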
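Immunofluorescence of rpS6 phosphorylation in Tsc2-/-, p53-/- MEFs after 24 h compound exposure, normalized to propidium iodide signal. Activity is expressed as % positive cells, thresholded with 7.5 nM rapamycin.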
SKOV3 invasion: Primary qHTS assay for Inhibitors of ovarian cancer metastasis using an organotypic tumor microenvironment (TME) model. SKOV3ip1-GFP adhesion/invasion on 3D omental model, fluorescence. Potency, µM (highest dose often 45.8 µM), for inactives: at the highest dose activity change, negative = inhibition, hits mostly inhibitors. 0.1% of 46,000 active;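 further: plate controls were DMSO wells for no effect and tomatine positive control wells for full effect; nearly all actives have a fitted effect of over 65% in size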
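Primary human omental fibroblast/mesothelial 3D culture pre-formed 48 h. SKOV3ip1-GFP cells added with compounds (0.36-46 umol/L), incubated 2 h RT/16 h 37 C, fixed; GFP cells quantified at 488/509 nm.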
S16 viability: Cell viability qHTS assay in S16 Pmp22-F2sN cells. S16 Pmp22-F2sN Schwann cells viability, CellTiter-Glo, 24 h. Potency, µM (series often up to 57.5 µM), inactives show at the top dose activity change, negative = cytotoxicity, hits mostly cytotoxic. 0.48% of 43,000 active. AID 1508642, 2021; further: nearly all actives have a fitted effect of over 65% in size
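S16 Schwann cells carrying the Pmp22-F2sN reporter, seeded in 1536-well format, were exposed to library compounds for 24 h at 37C. Viability was read as CellTiter-Glo luminescence after 15 min at room temperature.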
p53null 32C tox: qHTS Screen for Compounds that Selectively Target Cancer Cells with p53 Mutations: Cytotoxicity of p53 Null Cells at the Permissive Temperature; Potency, µM (titrated, usually from 46.1 µM), for inactives: top-dose activity change, negative = cytotoxicity, most hits filed as cytotoxic; H1299-neo p53 null cells, ATP luminescence, 24 h, 32C; 0.62% of 55,000 active;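 further: 0% = DMSO only and -100% = full killing by 100 µM tamoxifen; nearly all actives have a fitted effect of over 55% in size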
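Cytotoxicity: H1299-neo (no p53), 32C, 24 h treatment. Concentrations up to 46 uM. Readout cellular ATP, luminescence. Normalization to DMSO basal and tamoxifen 100 uM maximal kill.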
PMP22 txn: Cell-based coincidence reporter assay to measure PMP22 gene transcription in S16 Pmp22-F2sN cells - Primary screen; S16 Pmp22-F2sN Schwann cells (luciferase reporters placed in the Pmp22 gene), FLuc/NLuc coincidence luminescence, 24 h; Potency, µM (doses to about 57.5 µM), for inactives: top-dose activity change, negative = inhibition, hits mostly inhibitors; 2% of 43,000 active; active means clear falling dose curves in both reporters; inconclusive means both reporters move, but less clearly or upward; inactive means either reporter flat; the % is the NLuc reporter signal
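Luminescent read-out of sequential FLuc and NLuc signals from a reporter embedded in the Pmp22 3' UTR of S16 Schwann cells, taken after 24 h compound exposure at 37C; compounds reducing both signals score as inhibitors of expression.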
Active calls of the source: *; i = inactive; ? = inconclusive; . = no result given. In the library only some 3.1% were active in any assay of this set; here they are far more common. Unless noted, the call rests on the fitted dose curve; in most records, active means well fitted curve in the direction sought with a large enough effect; inconclusive means small, poorly fitted or top-dose-only effect, or another doubt; inactive means no such curve, though single readings can be large; an effect the other way counts as inactive or inconclusive. Unless noted, on the % scale 0 is the no-effect control and ±100 the full control effect; potency means the concentration at half of the fitted maximal effect.

SMILES	p53null 39C kill	pS6 MEF inh	SKOV3 invasion	S16 viability	p53null 32C tox	PMP22 txn
Cc1ccc(SCC(=O)Nc2ccc3oc(-c4cccc(C)c4)nc3c2)cc1	-12.2%	-9.9%	i	3.3%	-16.3%	0.1%
CCc1ccc(C(=O)NC(=S)Nc2ccc3c(c2)OCCO3)cc1	.	.	.	.	-22.8%	.
COc1ccc(S(=O)(=O)NCC(c2ccco2)S(=O)(=O)c2ccc(C)cc2)cc1C (stereo unspecified)	-27.9%	-3.7%	3.1%	?	-1.4%	?
COc1ccc(Cn2c(C(=O)O)c(CNCc3ccccc3F)c3ccc(OC)cc32)cc1	-29.6%	11.7µM*	i	?	-16.0%	?
CN(C(=O)c1ccc(F)cc1C(F)(F)F)C1CCN(c2nnc(-c3ccnn3C)c3ccccc23)CC1	.	.	-25.6%	.	.	.
Nc1ncn([C@@H]2O[C@H](CO)[C@@H](O)[C@@H]2O)c(=O)n1	.	.	-1.9%	.	.	.
COc1cc(OC)c(NC(=O)c2c3c(nc4ccccc24)C(=O)N(C2CCCCC2)C3)cc1Cl	?	-9.5%	-5.3%	25.1µM*	-29.0%	?
Cc1c(-c2nc(-c3ccccc3F)no2)nnn1-c1cc(F)ccc1F	3.16µM*	-3.8%	2.0%	0.3%	?	?
N#CC(=C(N)Sc1ccccc1N)C(C#N)=C(N)Sc1ccccc1N	.	.	1.0%	.	.	.
COc1ccc2c(c1)Cc1sc(NC(=O)c3cccc(C)c3)nc1-2	-1.1%	0.6%	-10.1%	0.8%	13.7%	-26.5%
CCCCN(C)CCNC(=O)c1cc(-c2ccc(Cl)s2)nc2ccccc12	12.6µM*	?	i	?	8.2%	?
COc1ccccc1NC(=O)c1cnc(SCC(=O)N2CCOCC2)n(C)c1=O	-2.7%	-8.1%	-13.9%	18.5%	-8.9%	10.7µM*
COC(=O)NCC(c1cccnc1)N1CCN(c2ccc(F)cc2)CC1 (stereo unspecified)	25.1µM*	-7.3%	2.6%	1.6%	?	?
CCn1c(=N)n(CCOc2ccc(Br)cc2)c2ccccc21	12.6%	13.1µM*	?	?	-20.9%	?
COc1cccc(NC(=O)CSc2c3c(nc4ccccc24)CCCC3)c1	-16.4%	?	11.2µM*	?	54.1%	?
CCCNS(=O)(=O)Nc1ncnc(OCCOc2ncc(Br)cn2)c1-c1ccc(Br)cc1	.	.	-13.2%	.	.	.
Cc1ccc2ncc(C(=O)c3ccc(C)c(C)c3)c(S(=O)(=O)c3ccccc3)c2c1	22.5%	-5.8%	4.3%	?	29.4%	?
CC(C)OCc1cc(CN2CCN(c3ccccc3)CC2)c(O)c2ncccc12	1.26µM*	?	6.3%	?	?	5.12µM*
CCCN(CCC)CC(O)Cn1cc(/C=C/C(=O)c2ccc(C)cc2)c2ccccc21 (stereo unspecified)	?	-10.1%	?	?	?	?
Cc1ccc(CSc2nc3cccnc3n2Cc2ccc(C(=O)NCCc3cccs3)cc2)cc1	3.98µM*	-19.9%	-26.1%	-20.5%	4.47µM*	?
CCN1CCOC(=O)C1CC(=O)Nc1ccccc1C(F)(F)F (stereo unspecified)	.	?	i	-3.0%	.	?
CN(Cc1ccccc1)C(=O)CSc1c2c(nc3ccc(Cl)cc13)CCCC2	12.6µM*	13.1µM*	?	?	?	?
Cc1ccccc1CCNC(=O)c1ccc2c(c1)nc1n2CCCCC1	1.26µM*	-0.5%	-27.9%	0.1%	2µM*	4.4%
Cc1cccc(CS(=O)(=O)c2ncc(Cl)c(C(=O)NCc3ccccc3)n2)c1	?	18.5µM*	-12.4%	20µM*	19.1%	?
O=C(CCCn1ccc2cc(S(=O)(=O)N3CCCC3)ccc21)NCc1ccc(Cl)cc1	?	7.36µM*	-23.5%	?	-6.7%	?
SMILES	p53null 39C kill	pS6 MEF inh	SKOV3 invasion	S16 viability	p53null 32C tox	PMP22 txn
CC(C)(O)CC(=O)NCCn1ccc2ncnc(Nc3ccc(Oc4cccc(C(F)(F)F)c4)c(Cl)c3)c21	.	.	5.0%	.	.	.
O=C(CSc1nnc(-c2ccc(Cl)cc2)o1)c1ccc([N+](=O)[O-])cc1	10.9%	-8.5%	i	24.9%	3.5%	?
Cc1ccccc1Nc1c2c(nc3nncn13)CCC2	-19.6%	-9.4%	9.6%	8.1%	-5.5%	-10.0%
CCN1CCN(CCCNC(=O)c2cnn(-c3ccc(C)cc3)c2C2CCN(C(=O)OC(C)(C)C)CC2)CC1	8.4%	0.6%	-6.6%	5.0%	2.4%	-48.8%
CCOc1ccccc1CNC(=O)c1oc2ccc3c(c2c1C)C(=O)CC(C)(C)O3	6.5%	0.5%	-3.1%	?	?	?
Cc1ccc(C(=O)Nc2cc3cc(Cl)ccc3oc2=O)cc1	-24.6%	5.3%	i	-6.2%	12.5%	6.5µM*
C[C@@H](NCc1cc2ccccc2[nH]1)c1cccc2ccccc12	.	.	-24.3%	.	.	.
Nc1nc(Cl)nc2c1ncn2[C@@H]1O[C@H](CO)[C@@H](O)[C@H]1F	.	.	-2.9%	.	.	.
Nc1ncnc2c1c(-c1cccc(OCc3ccccc3)c1)cn2C1CC(CN2CCC2)C1 (stereo unspecified)	.	.	3.0%	.	.	.
COc1ccc(/C=C/C(=O)Nc2ccc3nc4c(c(Nc5ccccc5OC)c3c2)CCCC4)cc1	?	2.33µM*	1.26µM*	?	-8.6%	?
CCOc1ccc(C(=O)Nc2ccc(C(=O)OCc3cc(=O)n4c(C)csc4n3)cc2)cc1	12.6µM*	3.8%	i	-23.3%	?	?
CN(C)C(=O)c1ccc(S(=O)(=O)c2ccc(NC(=O)[C@@](C)(O)C(F)(F)F)c(Cl)c2)cc1	.	.	-11.7%	.	.	.
